Source: PubChem BioAssay AID463173 (ICCB-Longwood Screening Facility, Harvard Medical School, 2010)
Out of some 52,000 compounds screened, about 4,300 (8.3%) were called active. Shown is part of a subset that was picked to be rich in actives. Values without a mark were called inactive. Rule as the data show it: active = survival mostly below about 52% (no sharp cut-off); inactive = mostly above about 56%.

Tested on: DeltatarO mutant
Assay: growth inhibition of S. aureus wild type versus tarO mutant, primary screen, teichoic acid synthesis inhibitors, RN4220, OD600 (AID 463173)
Details: OD600, 18 h, stronger effect = lower value, screened at 18.75 µg/mL (by protocol)

SMILES	survival
CN(C)C(=O)c1ccc(S(=O)(=O)NCc2ccc(Cl)cc2)s1	119%
Cc1ccc(C(=O)Nc2onc3c2CCCC3)cc1	46% (active)
CCOc1cccc2sc(N3CCN(C(=O)C(C)(C)C)CC3)nc12	77%
COc1ccccc1CNc1nc2ccccc2c2nc(-c3cccnc3)nn12	48% (active)
Cc1ccc(C)c(NC(=O)C(NS(=O)(=O)c2ccc3c(c2)CCC(=O)N3)c2ccccc2)c1 (stereo unspecified)	113%
CCNC(=S)N1CCC(NC(=O)C23CC4CC(CC(C4)C2)C3)CC1	80%
COc1ccc(CNC(=O)CSc2c3c(nc4ccc(Cl)cc24)CCCC3)cc1	77%
Cc1ccc2[nH]c(=O)c3cc(C(=O)N(CCCOC(C)C)Cc4ccco4)sc3c2c1	56% (active)
CC(C)Oc1ccccc1NC(=O)CSc1nccn1C	60%
CCCCc1ccc(NC(=O)CSc2nc(=O)[nH]c3c2CCCC3)cc1	74%
Cc1ccc(C(=O)c2cn(Cc3c(F)cccc3Cl)c3nc(C)ccc3c2=O)cc1	62%
CCN(c1ccc(Cl)cc1)S(=O)(=O)c1nnc(NC(=O)C(C)C)s1	84%
COc1ccc(NC(=O)c2oc3ccc(S(=O)(=O)N4CCC5(CC4)OCCO5)cc3c2C)cc1Cl	80%
Cc1cccc(Nc2nc(-c3ccccc3)c3cc(C)ccc3n2)c1	3% (active)
CCc1ccc(NC(=O)CSc2cn(CC(=O)N3CCOCC3)c3ccccc23)cc1	86%
COc1ccc(-c2nnc(SCC(=O)Nc3ccc(Cl)cc3)s2)cc1	84%
COc1ccc2sc(N(Cc3cccnc3)C(=O)c3ccco3)nc2c1	-2% (active)
O=C(CSc1ccccc1)Nc1c[nH]c(=O)[nH]c1=O	78%
O=S(=O)(NC1CCCCC1)c1cc(Cl)ccc1Cl	96%

SMILES	survival
CCc1ccc(OCC(=O)Nc2c(C(=O)c3ccc(Br)cc3)oc3ccccc23)cc1	85%
O=C(NCC(c1ccco1)S(=O)(=O)c1cccs1)c1ccc(F)c(F)c1 (stereo unspecified)	75%
O=S(=O)(NCCc1nnc2ccc(SCc3ccccc3Cl)nn12)c1ccccc1	68% (active)
CCCCN(CCCC)CCCNC(=O)c1ccc2nc(N3CCCCC3)sc2c1	102%
CCOC(=O)C1CCCN(C(=O)c2cc3c(=O)[nH]c4ccc(C)cc4c3s2)C1 (stereo unspecified)	51%
CN(C)C=NC(=O)c1cc2c(n(-c3ccccc3)c1=O)CC(C)(C)CC2=O	46%
O=C(Nc1cccc(F)c1)C1CCN(S(=O)(=O)c2cccc3nsnc23)CC1	83%
CCc1cccc2sc(N3CCN(C(=O)c4cc5ccccc5cc4OC)CC3)nc12	119%
Cc1ccc(NC(=O)CCn2c(=O)c3cccn3c3ccccc32)cc1Cl	45% (active)
Cc1ccc(-c2ccc(CCC(=O)O)n2-c2cccc(O)c2)cc1	68%
Cc1cccc2c1-c1sc(C(=O)N3CCN(c4cccc(Cl)c4)CC3)cc1CO2	66%
CCN(CC)S(=O)(=O)c1cccc(C(=O)NCc2ccccc2)c1	49%
CCOc1ccc(NS(=O)(=O)c2ccc3nc(-c4ccccc4)[nH]c3c2)cc1	64%
CCCN1C(=O)C(O)(CC(=O)c2ccc(C(C)C)cc2)c2ccccc21 (stereo unspecified)	142%
CCOC(=O)c1c(NC(=O)COc2ccccc2F)sc2c1CCCC2	67%
Cc1c(NC(=O)Nc2ccc(Cl)c(C(F)(F)F)c2)c(=O)n(-c2ccccc2)n1C	124%
COc1cc(OC)cc(C(=O)Oc2c(Sc3ccccc3)c(C)nn2C(C)(C)C)c1	43% (active)
COc1cccc2c1Oc1ncccc1N(c1ccc(C(=O)NCc3ccccc3Cl)s1)C2	91%
Cn1cnc(S(=O)(=O)N2CCC(C(=O)NCc3ccccc3Cl)CC2)c1	118%

SMILES	survival
COc1ccc(CN2C(=O)C(NC(=O)c3ccccc3OC)(C(F)(F)F)N=C2c2ccccc2)cc1 (stereo unspecified)	87%
CN1CCc2c(sc(NC(=O)CSc3ccccc3)c2-c2nc3ccccc3s2)C1	73%
CCc1ccc(N(CC(=O)NCC2CCCO2)S(C)(=O)=O)cc1 (stereo unspecified)	66% (active)
Cc1cc2c(n1-c1ccc(C(=O)NCc3cccc(Br)c3)cc1)CCC(C)C2 (stereo unspecified)	125%
Cc1ccc(C2Nc3cc(C)c(C)cc3-n3c(-c4ccccc4)c4c(=O)n(C)c(=O)n(C)c4c32)o1 (stereo unspecified)	68%
COc1cccc2sc(N3CCN(C(=O)CCS(=O)(=O)c4ccc(F)cc4)CC3)nc12	66%
Cc1cc(C)c(OCC(=O)Nc2cccc(-c3nc4ncccc4o3)c2)c(Br)c1	4% (active)
CC1CCc2c(sc(NC(=O)C3c4ccccc4Oc4ccccc43)c2C(=O)OC(C)C)C1 (stereo unspecified)	47% (active)
Cc1cc(Cl)c2cccc(Br)c2n1	110%
Cc1cc(F)ccc1NC(=O)Cn1cc(S(=O)(=O)NC(C)C)c(S(=O)(=O)NC(C)C)c1	90%
Cc1ccc(-c2nnn3c2nc(NCCc2ccc(Cl)cc2)c2ccccc23)cc1	82%
CN(C(=O)c1cc2sccc2n1Cc1ccc(F)cc1)C1CCCCC1	88%
COc1ccccc1N1CCN(C(c2ccc(Cl)cc2)c2nnc(-c3cccc(F)c3)o2)CC1 (stereo unspecified)	62%
CCOC(=O)c1cccc(NC(=O)NCc2ccc3c(c2)CCN3C(=O)c2ccccc2)c1	116%
COC(=O)c1ccccc1NC(=O)c1cc2nc(-c3ccc(OC)cc3)cc(C(F)(F)F)n2n1	36% (active)
Clc1ccc(CCNC(c2nnc(-c3ccccc3)o2)c2ccccc2Cl)cc1 (stereo unspecified)	-3% (active)
CC(=O)c1ccc(NC(=O)c2ccc(-c3ccc(Cl)cc3)o2)cc1	92%
COc1ccc(CCC(=O)NCc2nc3cccnc3n2Cc2ccc(F)cc2)cc1	119%
